HTT ATP protect: qHTS Multiplex Assay to Identify Dual Action Probes in a Cell Model of Huntington: Cytoprotection (ATP); PC12 HTT-Q103 induced, cytoprotection, ATP luminescence, 40 h; Potency, µM (series often up to 56.4 µM), usual class: activators; hit rate 0.14% among 230,000; AID 1471, 2008; also: nearly all actives have a fitted effect of over 45% in size
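Cells were plated at 1500 per well in phenol red-free DMEM with 5% equine and 5% calf serum. Tebufenozide (100 nM final) and compounds were added, then ATPlite reagent, and luminescence was read.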
HTT aggregate: qHTS Multiplex Assay to Identify Dual Action Probes in a Cell Model of Huntington: Aggregate Formation (GFP). PC12 HttQ103-GFP aggregates, Acumen cytometry, 40 h. Potency, µM (series often up to 46.1 µM), hits mostly inhibitors. hit rate 1.1% among 220,000. AID 1688, 2009; also: nearly all actives have a fitted effect of over 60% in size
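Inducible Q103 Huntingtin exon 1–GFP PC12 line, 1500 cells/well in phenol red free DMEM with 5% equine and 5% calf serum. Tebufenozide 100 nM induced expression; compounds titrated; aggregates quantified by cytometry.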
PNC assembly inh: High Content Assay for Compounds that inhibit the Assembly of the Perinucleolar Compartment; PC3M PTB-GFP, PNC prevalence imaging, 16 h; hits give low values; activity change (PNC), negative = inhibition, % at 10 µM; hit rate 3.1% among 140,000;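 active = readout at or below -70, meaning at least 70% loss of cells showing the perinucleolar compartment, a nuclear body marking cancer cells; inconclusive = readout between -30 and a set limit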
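PC3M cells stably expressing PTB-GFP, 750–1000 cells/well, treated 16 h at 37 °C with compound (23 nl of library stock), in duplicate. After paraformaldehyde fixation and Hoechst stain, imaged at 20x; PNC prevalence scored by image analysis.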
HPGD block: qHTS Assay for Inhibitors of HPGD (15-Hydroxyprostaglandin Dehydrogenase) | purified HPGD, NADH fluorescence kinetic, PGE2 substrate | Potency, µM, usual class: inhibitors | hit rate 4.3% among 150,000; active = well fitted inhibition curve with a large enough effect, not every such curve was filed as active; inconclusive = small, poorly fitted or top-dose-only effect, or another doubt; inactive = no such curve, though single readings can be large or run the other way
Target sequence (P15428 whole entry, looked up): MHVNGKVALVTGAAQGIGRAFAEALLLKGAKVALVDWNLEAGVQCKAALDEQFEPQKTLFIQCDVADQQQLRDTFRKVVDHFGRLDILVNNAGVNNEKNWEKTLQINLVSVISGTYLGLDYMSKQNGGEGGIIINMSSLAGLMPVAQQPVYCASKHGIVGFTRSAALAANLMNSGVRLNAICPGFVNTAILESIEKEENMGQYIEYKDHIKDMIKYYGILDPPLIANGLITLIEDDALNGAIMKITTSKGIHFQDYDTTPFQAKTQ
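NADH formation kinetics: reaction with 30 uM PGE2 and 1 mM NAD+ (final), 20 nM enzyme, Tris-HCl pH 8 with Tween 20, after 15 min compound preincubation at room temperature. Fluorescence change, last versus first of five reads.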
ALDH1A1 inh: qHTS Assay for Inhibitors of Aldehyde Dehydrogenase 1 (ALDH1A1); Aldehyde dehydrogenase 1A1 (Homo sapiens), P00352; Purified ALDH1A1, NADH fluorescence, propionaldehyde substrate; Potency, µM (titrated, usually from 75.3 µM), actives largely listed as inhibitors; hit rate 7.3% among 220,000; AID 1030, 2008; active = well fitted inhibition curve with a large enough effect, not every such curve was filed as active; inconclusive = small, poorly fitted or top-dose-only effect, or another doubt; inactive = no such curve, though single readings can be large or run the other way
Target sequence (P00352 whole entry, looked up): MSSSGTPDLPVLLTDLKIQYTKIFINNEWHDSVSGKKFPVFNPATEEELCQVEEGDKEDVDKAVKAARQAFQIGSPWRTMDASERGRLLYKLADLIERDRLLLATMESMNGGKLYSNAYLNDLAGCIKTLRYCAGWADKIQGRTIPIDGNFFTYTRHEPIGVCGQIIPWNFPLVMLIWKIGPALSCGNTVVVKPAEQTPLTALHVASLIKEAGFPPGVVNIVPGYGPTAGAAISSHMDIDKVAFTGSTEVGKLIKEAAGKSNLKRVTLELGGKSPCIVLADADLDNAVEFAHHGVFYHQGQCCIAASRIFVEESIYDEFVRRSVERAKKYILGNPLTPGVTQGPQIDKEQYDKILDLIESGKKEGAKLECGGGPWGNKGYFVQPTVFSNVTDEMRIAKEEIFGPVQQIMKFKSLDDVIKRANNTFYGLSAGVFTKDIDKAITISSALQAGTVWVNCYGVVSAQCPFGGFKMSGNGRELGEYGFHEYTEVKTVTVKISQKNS
GoLoco inh red: qHTS Assay for Inhibitors of RGS12 GoLoco Motif Activity (Red Fluorophore). hit rate 0.44% among 230,000. Gai1:RGS12 GoLoco peptide FP, rhodamine, 10 min. Potency, µM (titrated, usually from 61.6 µM), actives largely listed as inhibitors; active = well fitted inhibition curve with a large enough effect, not every such curve was filed as active; inactive = no such curve, though single readings can be large or run the other way; also: nearly all actives have a fitted effect of over 30% in size
Of the large screens only hits and unclear results are named; the others gave an inactive call. This is a sample that favours compounds with a hit; in the whole collection about 11% have one here. Unless noted, calls follow the shape of the dose curve; as a rule, active = well fitted curve in the direction sought with a large enough effect; inconclusive = small, poorly fitted or top-dose-only effect, or another doubt; inactive = no such curve, though single readings can be large; an effect the other way counts as inactive or inconclusive.

CC(C)N(Cc1nc(-c2ccccc2)no1)C(=O)Cc1ccccc1	PNC assembly inh inconclusive
C[C@H](NC(=O)Cn1cncn1)c1ccccc1	PNC assembly inh -100.0
Cc1ccc(S(=O)(=O)Nc2cccc3ncccc23)cc1	none (no result: PNC assembly inh, HPGD block, ALDH1A1 inh)
CCCCCCCC1=Cc2ccccc2C(CC(C)=O)N1C(=O)OC (stereo not given)	HTT ATP protect inconclusive (no result: HTT aggregate, PNC assembly inh)
O=C(O)NCC1CCCCC1 (tested in a mixture with another compound)	none (no result: HTT aggregate, PNC assembly inh)
COc1ccc(CC(=O)N/N=C/c2ccc(-c3cccc(C(=O)O)c3)o2)cc1OC	none (no result: PNC assembly inh, HPGD block, ALDH1A1 inh)
O=C(NC1CCCc2ccccc21)C1CCN(S(=O)(=O)c2cccc3nonc23)CC1 (stereo not given)	ALDH1A1 inh 31.6µM
COc1ccc(N2CCN(Cc3nc4c(c(=O)[nH]c(=O)n4C)n3CC(C)=O)CC2)cc1	PNC assembly inh -90
Clc1ccccc1-c1nccc(NCc2cccs2)n1	ALDH1A1 inh 14µM (no result: HTT aggregate, PNC assembly inh, HPGD block)
O=C(/C=C/c1ccccc1)NC1CC2CCCC(C1)N2Cc1ccccc1 (stereo not given)	none (no result: PNC assembly inh, HPGD block, ALDH1A1 inh)
CCN1CCN(Cc2nc3c(c(=O)n(C)c(=O)n3C)n2CCc2ccccc2)CC1	PNC assembly inh inconclusive
Cc1ccc(-n2c([S-])c(C(=O)NC(C)c3ccccc3)[n+]3ccccc23)cc1 (stereo not given)	ALDH1A1 inh 3.16µM (no result: PNC assembly inh, HPGD block)
O=C(Nc1c2c(nn1-c1ccccc1)CS(=O)C2)c1ccc(S(=O)(=O)N2CCOCC2)cc1 (stereo not given)	none (no result: PNC assembly inh, HPGD block)
CCOc1ccccc1N1C(=O)CC(Nc2ccc(N3CCOCC3)cc2)C1=O (stereo not given)	ALDH1A1 inh 7.9µM
CC(=O)c1ccc(Oc2nc3c(c(=O)n(C)c(=O)n3C)n2C)cc1	HTT ATP protect inconclusive, HTT aggregate inconclusive (no result: PNC assembly inh, HPGD block)
CCOc1ccc(Br)cc1S(=O)(=O)Nc1nc(CN2CCOCC2)nc2sc(C)c(C)c12	PNC assembly inh inconclusive, ALDH1A1 inh 12.6µM
O=C(Oc1ccc(C(=S)N2CCOCC2)cc1Br)c1ccccc1F	HPGD block 31.6µM, ALDH1A1 inh 25.1µM (no result: HTT ATP protect)
CC(=O)c1cccc(CN2CCN(Cc3ccc(F)cc3)C(CCO)C2)c1 (stereo not given)	ALDH1A1 inh 28.2µM (no result: PNC assembly inh, HPGD block)
COc1ccccc1-c1nnc(SC(C(=O)c2c[nH]c3ccccc23)c2ccccc2)n1C (stereo not given)	HTT ATP protect 4.47µM, HTT aggregate 2.82µM (no result: HPGD block, GoLoco inh red)
Cn1c(CN2CCN(C(=O)c3ccc(F)cc3)CC2)nc2cc([N+](=O)[O-])ccc21	PNC assembly inh inconclusive
Cc1ccc(S(=O)(=O)N(C)Cc2ccc(C(=O)NN=C(CC(C)C)CC(C)C)cc2)cc1	ALDH1A1 inh 7.08µM
CC(C)(C)n1nc2c(c1NC(=O)c1ccc(S(=O)(=O)N3CCCCC3)cc1)CS(=O)C2 (stereo not given)	ALDH1A1 inh 25µM
COc1ccc(C(=O)COC(=O)C(CCSC)NS(=O)(=O)c2ccc(Cl)cc2)cc1 (stereo not given)	PNC assembly inh inconclusive, ALDH1A1 inh inconclusive
COc1ccc(-n2cnnc2SCC(=O)c2ccc(S(=O)(=O)N3CCOCC3)cc2)cc1	PNC assembly inh inconclusive, ALDH1A1 inh 1.4µM
Cn1c(=O)c2c(nc(NCC3CCCO3)n2Cc2cccc(Br)c2)n(C)c1=O (stereo not given)	none
Cc1ccc(NCCC(=O)c2ccc(Cl)cc2)cc1C	ALDH1A1 inh 2.82µM
CC1=NOC(=O)/C1=C\c1ccc2c(c1)OCO2	ALDH1A1 inh 13µM (no result: PNC assembly inh, HPGD block)
Cc1cc(NS(=O)(=O)c2ccc(NC(=O)/C=C/c3ccc(C)o3)cc2)nc(C)n1	ALDH1A1 inh 3.5µM (no result: PNC assembly inh, HPGD block)
O=C(c1cccs1)N1CCN(Cc2ccccc2)CC1	HTT aggregate inconclusive, PNC assembly inh -109 (no result: HTT ATP protect)
Cc1ccsc1/C=C1\SC(=S)N(CC2CCCO2)C1=O (stereo not given)	ALDH1A1 inh 1µM (no result: PNC assembly inh, HPGD block)
Cc1ccc(C)c(NC(=S)NNC(=O)c2csc3c2CCCC3)c1	HTT aggregate 25µM, ALDH1A1 inh 8.9µM
COc1cc(C)ccc1OCCCCN1CC(C)OC(C)C1 (stereo not given)	none
Cc1ccc(NC(=O)C2Cc3ccccc3CN2C(=O)c2ccccc2)cc1Cl (stereo not given)	none
COC(=O)CN1C(=O)C2(OCCCO2)c2ccccc21	none
CC(C)NC(=O)c1onc(CSc2cccc3ccccc23)c1C(=O)O	HPGD block 22µM, ALDH1A1 inh inconclusive
CC/C(=N/Nc1ccccc1)c1cnnc(-c2ccccc2)n1	ALDH1A1 inh 10µM
CCCCCCN=C1CC(C)(C)CC(=O)/C1=C(/O)CCC	none (no result: PNC assembly inh, HPGD block, ALDH1A1 inh)
Cc1nn(-c2ccccc2)c(N2CCCC2)c1/C=N/NC(=O)c1ccccc1O	HTT aggregate inconclusive, PNC assembly inh -104, HPGD block inconclusive, ALDH1A1 inh inconclusive
O=c1[nH]c(/C=C/c2ccccc2OC(F)F)nc2c1cnn2-c1ccccc1	HPGD block inconclusive, ALDH1A1 inh inconclusive
CNC(=S)NNC(=O)c1ccccc1F	ALDH1A1 inh inconclusive (no result: PNC assembly inh, HPGD block)
Cc1noc(/C=C/N(C)C)c1S(=O)(=O)N1CCCC(C(=O)NC2CCCCC2C)C1 (stereo not given)	HTT aggregate inconclusive
C[C@@H]1CN(c2c(F)c(N)c3c(=O)c(C(=O)O)cn(C4CC4)c3c2F)C[C@H](C)N1	none (no result: HTT ATP protect, HTT aggregate, PNC assembly inh, HPGD block, ALDH1A1 inh)
CCOC(=O)c1c(C)[nH]c(C(=O)CSc2nc(C)cc(C)n2)c1C	ALDH1A1 inh 16µM
O=C(C1CCCCC1)N1CCCC(c2nc3c(nnn3Cc3ccccc3)c(=O)[nH]2)C1 (stereo not given)	HPGD block 14.1µM, ALDH1A1 inh 15.8µM
CCOCCCNC(=O)CNC(=S)N(Cc1ccccc1F)C1CCCCC1	ALDH1A1 inh 14µM
COc1ccc(Cl)cc1N(CC(=O)N(C)C)S(=O)(=O)c1ccc(C)c([N+](=O)[O-])c1	none (no result: PNC assembly inh, HPGD block)
CN1C(=O)NC(c2ccc(O)cc2)C(C(=O)c2cccs2)C1(O)C(F)(F)F (stereo not given)	ALDH1A1 inh 7.9µM
CC(C)OC(=O)NCCOC(=O)Nc1cccc(Cl)c1	HTT aggregate 11µM
CCOc1cccc(-c2nnc3sc(-c4cccs4)nn23)c1	PNC assembly inh -127
CCOC(=O)/C(C(=O)Nc1ccc(Br)cc1)=C1/NC(C)(C)Cc2ccccc21	ALDH1A1 inh inconclusive
CN1Cc2c(N3CCOCC3)nc(SCCC#N)c(C#N)c2CC1(C)C	none (no result: PNC assembly inh, HPGD block, ALDH1A1 inh)
Cc1ccc(C)c(N=C2CCCN2Cc2ccccc2)c1C#N	PNC assembly inh -119
